# Active and inactive are the calls of the source. The calls were made as follows: active = hit-call score of the fitted dose curve at least 0.9, where 1 is the maximum; inactive = score below 0.9.
# Tests used:
# Conditions in all cases: mRNA level, 48 h; actives raise or lower the signal
# [1] = read-out: growth arrest and DNA damage 45 (GADD45B), GADD45B (gene 4616); experiment: LTEA_HepaRG_GADD45B: Life Technologies and Expression Analysis (LTEA) Assay for growth arrest and DNA damage 45 (GADD45B) using HepaRG (AID 2283461)
# How it was run: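 Values are bidirectional concentration-response fits against 0.5% DMSO controls. Underlying data: qRT-PCR mRNA levels in human HepaRG liver cells treated 48 h in serum-free induction medium, eight concentrations topping at 100 uM.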
# [2] = read-out: ABC Transporter (ABCC3), ABCC3 (gene 8714); experiment: LTEA_HepaRG_ABCC3: Life Technologies and Expression Analysis (LTEA) Assay for ABC Transporter (ABCC3) using HepaRG (AID 2283462)
# How it was run: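 Differentiated HepaRG liver cells receive test chemicals at eight concentrations (max 100 uM) for 48 h. Expression of ABCC3 is quantified by qRT-PCR against ACTB, GAPDH and POLR2A, and activity is fitted in both directions against the DMSO control.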
# [3] = read-out: ABC Transporter (ABCB11), ABCB11 (gene 8647); experiment: LTEA_HepaRG_ABCB11: Life Technologies and Expression Analysis (LTEA) Assay for ABC Transporter (ABCB11) using HepaRG (AID 2283463)
# How it was run: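 ABCB11 transcript levels are read by Fluidigm TaqMan qRT-PCR after 48 h chemical treatment of human HepaRG cells. Concentrations span 100 uM downward in half-log steps with 0.5% DMSO; gain or loss is fitted against DMSO controls.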
# [4] = read-out: ABC Transporter (ABCC2), ABCC2 (gene 1244); experiment: LTEA_HepaRG_ABCC2: Life Technologies and Expression Analysis (LTEA) Assay for ABC Transporter (ABCC2) using HepaRG (AID 2283464)
# How it was run: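 Gene expression of ABCC2 was determined by qRT-PCR in HepaRG cells exposed 48 h to chemicals (highest 100 uM, half-log dilutions). Activity was fitted in both directions relative to 0.5% DMSO vehicle.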
# [5] = read-out: Broad substrate specificity ATP-binding cassette transporter ABCG2 (Homo sapiens) (UniProt Q9UNQ0); experiment: LTEA_HepaRG_ABCG2: Life Technologies and Expression Analysis (LTEA) Assay for ABC Transporter (ABCG2) using HepaRG (AID 2283465)
# How it was run: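 Read-out is ABCG2 mRNA induction or loss quantified by qRT-PCR after 48 h chemical treatment of human HepaRG cells, normalized to three housekeeping genes. Concentrations reached 100 uM top in half-log steps; fitting was bidirectional against 0.5% DMSO.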
# [6] = read-out: Peroxisomal acyl-coenzyme A oxidase 1 (ACOX1) gene, ACOX1 (gene 51); experiment: LTEA_HepaRG_ACOX1: Life Technologies and Expression Analysis (LTEA) Assay for Peroxisomal acyl-coenzyme A oxidase 1 (ACOX1) gene using HepaRG (AID 2283467)
# How it was run: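 Measured by qRT-PCR against three housekeeping genes: ACOX1 transcript change in human HepaRG cells after 48 h dosing. Concentrations ran up to 100 uM in half-log steps. Curves were fitted bidirectionally relative to 0.5% DMSO.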
# [7] = read-out: Alkaline Phosphatase, Placental (ALPP) gene, ALPP (gene 250); experiment: LTEA_HepaRG_ALPP: Life Technologies and Expression Analysis (LTEA) Assay for Alkaline Phosphatase, Placental (ALPP) gene using HepaRG (AID 2283468);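 as to AC50: ALPP transcript by TaqMan qRT-PCR normalized to ACTB GAPDH and POLR2A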
# How it was run: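 Expression of ALPP was quantified by qRT-PCR against three housekeeping genes in human HepaRG cultures treated for 48 h with an eight-point concentration series up to 100 uM. Activity in either direction was fitted relative to 0.5% DMSO.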
# [8] = read-out: Bcl-2 (BAD) gene, BAD (gene 572); experiment: LTEA_HepaRG_BAD: Life Technologies and Expression Analysis (LTEA) Assay for Bcl-2 (BAD) gene using HepaRG (AID 2283469)
# How it was run: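 BAD transcript change, measured by qRT-PCR against three housekeeping genes and fitted in both directions relative to 0.5% DMSO, after 48 h chemical treatment of human HepaRG liver cells at concentrations up to 100 uM.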
# [9] = read-out: adenosine kinase (ADK) gene, ADK (gene 132); experiment: LTEA_HepaRG_ADK: Life Technologies and Expression Analysis (LTEA) Assay for adenosine kinase (ADK) gene using HepaRG (AID 2283471)
# How it was run: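 Following 48 h exposure of HepaRG cells in 0.5% DMSO (top concentration 100 uM, duplicate wells), ADK mRNA induction or suppression was measured by qRT-PCR, normalised to ACTB/GAPDH/POLR2A, and fitted bidirectionally relative to vehicle.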
# [10] = read-out: Alpha-fetoprotein (AFP) gene, AFP (gene 174); experiment: LTEA_HepaRG_AFP: Life Technologies and Expression Analysis (LTEA) Assay for Alpha-fetoprotein (AFP) gene using HepaRG (AID 2283472)
# How it was run: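 HepaRG, single lot; 48 h post-plating -> serum-free induction medium; cpd 8-pt, 100 uM top, half-log, 0.5% DMSO, duplicate, 48 h. RNA -> qRT-PCR AFP, norm ACTB/GAPDH/POLR2A. Bidirectional fit vs DMSO.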
# [11] = read-out: BCL2L11 (gene 10018); experiment: LTEA_HepaRG_BCL2L11: Life Technologies and Expression Analysis (LTEA) Assay for Bcl-2 (BCL2L11) gene using HepaRG (AID 2283473)
# How it was run: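 Cells were plated, cultured 48 h, switched to serum-free induction medium, then dosed in duplicate for 48 h at eight half-log concentrations up to 100 uM. Lysates underwent RNA isolation and TaqMan qRT-PCR; gain or loss versus DMSO was fitted.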
# [12] = read-out: Apoptosis regulator Bcl-2 (Homo sapiens) (UniProt P10415); experiment: LTEA_HepaRG_BCL2: Life Technologies and Expression Analysis (LTEA) Assay for Bcl-2 gene using HepaRG (AID 2283475)
# How it was run: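 HepaRG, plated 48 h then switched to serum-free induction medium; dosed 48 h, 8 conc. (max 100 uM, half-log steps), duplicate, 0.5% DMSO. Lysis in RLT, RNA isolated, TaqMan qRT-PCR for BCL2; ACTB/GAPDH/POLR2A normalisation; bidirectional fit vs DMSO.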
# [13] = read-out: Caspase-3 (Homo sapiens) (UniProt P42574); experiment: LTEA_HepaRG_CASP3: Life Technologies and Expression Analysis (LTEA) Assay for cysteine-aspartic acid protease (CASP3) using HepaRG (AID 2283477)
# How it was run: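 In HepaRG liver cells dosed for 48 h at up to 100 uM (eight-point, duplicate), CASP3 expression changes are scored by qRT-PCR. Activity is fitted in both directions with 0.5% DMSO as baseline.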
# [14] = read-out: Cytochrome P450 (CYP24A1), CYP24A1 (gene 1591); experiment: LTEA_HepaRG_CYP24A1: Life Technologies and Expression Analysis (LTEA) Assay for Cytochrome P450 (CYP24A1) using HepaRG (AID 2283478)
# How it was run: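 Human liver HepaRG cultures receive each chemical for 48 h across an eight-point half-log series topping at 100 uM in 0.5% DMSO. Induction or suppression of CYP24A1 mRNA is scored relative to vehicle after housekeeping-gene normalization.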
# [15] = read-out: Cytochrome P450 (CYP1A2), CYP1A2 (gene 1544); experiment: LTEA_HepaRG_CYP1A2: Life Technologies and Expression Analysis (LTEA) Assay for Cytochrome P450 (CYP1A2) using HepaRG (AID 2283479)
# How it was run: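 Assesses CYP1A2 mRNA in human HepaRG liver cells after 48 h chemical exposure at up to 100 uM. Values come from qRT-PCR with bidirectional curve fitting relative to DMSO.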
# [16] = read-out: cysteine-aspartic acid protease (CASP8), CASP8 (gene 841); experiment: LTEA_HepaRG_CASP8: Life Technologies and Expression Analysis (LTEA) Assay for cysteine-aspartic acid protease (CASP8) using HepaRG (AID 2283480)
# How it was run: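 HepaRG, 48 h exposure, duplicate wells; 8 conc, half-log from 100 uM, 0.5% DMSO. Serum-free induction medium. CASP8 mRNA by TaqMan qRT-PCR, norm. ACTB/GAPDH/POLR2A; gain/loss fitted vs DMSO.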
# [17] = read-out: Apolipoprotein A-V (APOA5) gene, APOA5 (gene 116519); experiment: LTEA_HepaRG_APOA5: Life Technologies and Expression Analysis (LTEA) Assay for Apolipoprotein A-V (APOA5) gene using HepaRG (AID 2283474)
# How it was run: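 Human liver HepaRG cells are treated 48 h with test chemicals (100 uM top, half-log dilutions, 0.5% DMSO). APOA5 mRNA induction or loss is measured by qRT-PCR relative to vehicle.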
# [18] = read-out: Bcl-2 (BID) gene, BID (gene 637); experiment: LTEA_HepaRG_BID: Life Technologies and Expression Analysis (LTEA) Assay for Bcl-2 (BID) gene using HepaRG (AID 2283476)
# How it was run: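 Transcript levels of BID, measured by qRT-PCR and normalized to three housekeeping genes, were fitted bidirectionally against DMSO controls. Cells were HepaRG, dosed 48 h at up to 100 uM.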
# Apoptosis regulator Bcl-2 (Homo sapiens), sequence (P10415 whole entry, looked up): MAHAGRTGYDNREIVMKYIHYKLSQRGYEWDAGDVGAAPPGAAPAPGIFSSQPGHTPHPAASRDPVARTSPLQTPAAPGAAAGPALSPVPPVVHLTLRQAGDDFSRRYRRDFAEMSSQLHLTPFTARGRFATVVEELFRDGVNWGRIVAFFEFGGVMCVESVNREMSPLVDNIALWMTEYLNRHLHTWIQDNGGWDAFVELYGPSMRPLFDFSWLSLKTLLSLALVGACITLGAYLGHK
# Caspase-3 (Homo sapiens), sequence (P42574 whole entry, looked up): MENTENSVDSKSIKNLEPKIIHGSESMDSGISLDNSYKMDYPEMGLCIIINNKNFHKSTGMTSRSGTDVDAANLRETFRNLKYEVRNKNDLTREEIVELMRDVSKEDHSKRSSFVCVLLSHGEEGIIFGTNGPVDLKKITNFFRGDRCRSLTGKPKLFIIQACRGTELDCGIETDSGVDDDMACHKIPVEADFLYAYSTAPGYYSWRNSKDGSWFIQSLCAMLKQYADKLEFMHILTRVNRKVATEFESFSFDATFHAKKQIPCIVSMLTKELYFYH
# Broad substrate specificity ATP-binding cassette transporter ABCG2 (Homo sapiens), sequence (Q9UNQ0 whole entry, looked up): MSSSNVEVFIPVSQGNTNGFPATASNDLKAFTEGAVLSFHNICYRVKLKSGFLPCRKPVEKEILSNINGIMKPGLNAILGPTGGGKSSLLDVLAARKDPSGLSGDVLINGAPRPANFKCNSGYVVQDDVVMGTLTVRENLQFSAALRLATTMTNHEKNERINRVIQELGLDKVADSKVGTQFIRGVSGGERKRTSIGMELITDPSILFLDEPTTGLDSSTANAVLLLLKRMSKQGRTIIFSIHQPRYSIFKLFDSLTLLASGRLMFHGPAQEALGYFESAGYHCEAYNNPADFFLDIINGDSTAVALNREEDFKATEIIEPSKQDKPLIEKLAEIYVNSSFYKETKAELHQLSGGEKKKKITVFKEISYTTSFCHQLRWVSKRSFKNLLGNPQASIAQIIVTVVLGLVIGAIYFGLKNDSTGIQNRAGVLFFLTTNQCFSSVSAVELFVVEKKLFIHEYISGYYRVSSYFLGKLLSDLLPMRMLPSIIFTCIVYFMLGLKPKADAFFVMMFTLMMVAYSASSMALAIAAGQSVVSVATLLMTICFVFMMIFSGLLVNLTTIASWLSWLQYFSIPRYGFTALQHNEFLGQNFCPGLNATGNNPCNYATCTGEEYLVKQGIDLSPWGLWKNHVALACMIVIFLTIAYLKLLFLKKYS
smiles,measurement,setting,value
CC1=C(/C=C/C(C)=C/C=C/C(C)=C/CO)C(C)(C)CCC1,outcome,[1],inactive
same,outcome,[2],inactive
same,outcome,[3],inactive
same,AC50,[4],52.2 µM (active)
same,AC50,[5],52.2 µM (active)
same,outcome,[6],inactive
same,outcome,[7],inactive
same,outcome,[8],inactive
same,outcome,[9],inactive
same,outcome,[10],inactive
same,outcome,[11],inactive
same,outcome,[12],inactive
same,outcome,[13],inactive
same,outcome,[14],inactive
same,outcome,[15],inactive
same,outcome,[16],inactive
CNCc1cc(F)ccc1Oc1ccc(Cl)c(Cl)c1,AC50,[1],91.3 µM (active)
same,outcome,[2],inactive
same,outcome,[3],inactive
same,AC50,[4],75.6 µM (active)
same,outcome,[5],inactive
same,AC50,[6],74.2 µM (active)
same,AC50,[7],81.8 µM (active)
same,outcome,[8],inactive
same,outcome,[9],inactive
same,outcome,[10],inactive
same,outcome,[11],inactive
same,outcome,[17],inactive
same,AC50,[12],88.3 µM (active)
same,outcome,[18],inactive
same,outcome,[13],inactive
same,outcome,[14],inactive
same,outcome,[15],inactive
same,outcome,[16],inactive

# From PubChem BioAssay (EPA / NIEHS)
